# ELG1 repair inh = blocks ELG1-dependent DNA repair in HEK293T cells. HEK293T ELG1-luciferase reporter, luminescence, 16 h; DNA damage induced by 5-fluorouridine. Potency, µM (doses to about 46.1 µM), for inactives: at the highest dose activity change, negative = inhibition, usual class: inhibitors. hit rate 2.3% among 330,000. AID 504467; also: potency is read from the fitted curve at half-maximal effect; % is scaled to controls: 0 for no effect and ±100 for the full control effect; nearly all actives have a fitted effect of over 55% in size
#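 Cells (2,000 per well) received 5-fluorouridine plus test compound or DMSO and were incubated 16 hr at 37 °C, 5% CO2. Luciferase activity was read by luminescence 30 min after ONE-Glo addition; signal suppression marked inhibition of damage-induced ELG1 function.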
# Giardia kill = Giardia lamblia killing. AID 540267. Giardia lamblia trophozoite viability. activity change, % at 7.66 µM, hits read low. hit rate 0.15% among 340,000; in the data active = activity change below about -80%; inconclusive = between about -30% and that limit;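 also: parasites exposed to compound for two days anaerobically before the ATP read; % is scaled to controls: 0 for no effect and ±100 for the full control effect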
#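 Anaerobic 48 hrs incubation at 37 deg C of 100 trophozoites/well with test compounds; ATPLite 1-Step luminescence, 15-30 min RT, reports cellular ATP as viability.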
# BRCA1 expr act = BRCA1 expression activation; MCF7-BRCA1-FFLuc reporter, luminescence, 48 h; response scale: scaled: vehicle 0%, 10 µM genistein 100%; Potency, µM (titrated, usually from 46.1 µM), inactives show at the top dose activation, actives largely listed as activators; hit rate 1.1% among 380,000; AID 624202; also: potency is read from the fitted curve at half-maximal effect; nearly all actives have a fitted effect of over 80% in size
#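 MCF7-BRCA1-FFLuc cells, 2000/well in phenol-red-free MEM, attached 2 h then treated 48 h at 37 C. Luciferase luminescence read 15 min after reagent; normalized to genistein maximum activation (10microM) and DMSO, concentration-response fitted.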
# RORg inh = ROR gamma (mouse) transcription inhibition; P51450; Drosophila S2 Gal4-RORgamma UAS-luciferase reporter, 20 h; Potency, µM (titrated, usually from 53.6 µM), without a hit: top-dose activity change, negative = inhibition, hits mostly inhibitors; hit rate 5.4% among 310,000; AID 2551; also: potency is read from the fitted curve at half-maximal effect; % is scaled to controls: 0 for no effect and ±100 for the full control effect; nearly all actives have a fitted effect of over 60% in size
# Target sequence (P51450 whole entry, looked up, the tested form may be a part): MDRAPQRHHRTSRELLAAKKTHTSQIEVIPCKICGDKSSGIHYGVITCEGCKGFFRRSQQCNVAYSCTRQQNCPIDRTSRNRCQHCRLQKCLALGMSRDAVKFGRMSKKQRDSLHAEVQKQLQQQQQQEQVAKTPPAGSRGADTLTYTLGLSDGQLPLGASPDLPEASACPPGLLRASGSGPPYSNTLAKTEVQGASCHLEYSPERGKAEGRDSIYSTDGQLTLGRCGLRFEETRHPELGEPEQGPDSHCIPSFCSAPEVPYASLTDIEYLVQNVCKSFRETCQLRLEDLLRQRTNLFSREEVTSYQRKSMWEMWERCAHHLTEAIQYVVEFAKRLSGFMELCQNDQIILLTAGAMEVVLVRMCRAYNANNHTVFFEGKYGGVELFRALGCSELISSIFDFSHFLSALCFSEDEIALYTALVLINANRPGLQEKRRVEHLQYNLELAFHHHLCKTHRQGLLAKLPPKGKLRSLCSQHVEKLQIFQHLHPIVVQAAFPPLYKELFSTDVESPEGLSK
#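 Compounds are pin-transferred onto Drosophila Schneider cells expressing a copper-inducible Gal4–ROR gamma transactivation domain fusion. After 1 hr, copper sulfate is added to 700 uM final; luciferase is read 20 hr later.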
# VP16 counter = counter-screen for ROR gamma inhibitors: Gal4-VP16 reporter | Drosophila S2 Gal4-VP16 UAS-luciferase, luminescence, 20 h | Potency, µM (series often up to 53.6 µM), for the others: top-dose activity, negative = inhibition, hits mostly inhibitors | hit rate 3.5% among 310,000;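 also: Gal4-VP16 expression switched on by copper sulfate through the metallothionein promoter; potency is read from the fitted curve at half-maximal effect; % is scaled to controls: 0 for no effect and ±100 for the full control effect; nearly all actives have a fitted effect of over 50% in size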
# p53 reactivation = mutant p53 re-activation in reporter cells; AID 504706; Potency, µM (doses to about 92.2 µM), inactives show top-dose activity change, positive = activation, usual class: activators; H1299 p53-A138V BP100-luciferase reporter, luminescence, 24 h; hit rate 0.063% among 320,000; also: potency is read from the fitted curve at half-maximal effect; % of control where 0% means no effect; nearly all actives have a fitted effect of over 45% in size
#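 H1299 (p53-null), stable ts p53-A138V + BP100-Luc; 1000 cells/well, Opti-MEM/10% FBS; cpd 4 pt, 1:5; 24 h, 37 deg C, 5% CO2; detection reagent 10 min RT; luminescence.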
# Numbers without * were called inactive; ? = inconclusive; / = no result shown; [ ] = remark or other dose. An excerpt weighted towards active compounds, which were near 7.6% of everything screened. Unless noted, calls follow the shape of the dose curve; as a rule, active = well fitted curve in the direction sought with a large enough effect; inconclusive = small, poorly fitted or top-dose-only effect, or another doubt; inactive = no such curve, though single readings can be large; an effect the other way counts as inactive or inconclusive.
SMILES,ELG1 repair inh,Giardia kill,BRCA1 expr act,RORg inh,VP16 counter,p53 reactivation
CS(=O)(=O)N1CCN(C(=O)Nc2ccccc2)CC1,3.4%,-11.1,-3.6%,17.0%,-5.3%,3.8%
Cc1ccc(CSc2nccc(-c3c(C)nc4ccccn34)n2)cc1,14.6µM*,-27.5,-59.4%,?,-23.5%,-3.3%
C=CCN(c1ccccc1C(=O)O)S(=O)(=O)c1ccc(C)cc1,?,22.4,0.4%,0.9%,-29.7%,-3.5%
C/C(=N\N1C(=O)c2ccccc2NC1c1ccco1)c1ccccc1O (stereo not given),?,0.2,-42.7%,0.355µM*,2.24µM*,7.2%
CCOc1ccc(Br)cc1CC(=O)O,/,1.0,-6.5%,/,/,/
Cc1nccn1CCc1n[nH]c(=S)n1Cc1ccccc1,3.8%,2.5,-5.4%,-26.6%,0.2%,5.0%
O=C(c1cccc(F)c1)N1CCC2(CC1)CN(c1ccc(-c3ccccc3)cc1)C2,/,/,/,10.7%,15.8µM*,/
COc1cc2c(cc1OC)CN(C(=O)c1ccc([N+](=O)[O-])o1)CC2,?,?,-56.2%,-36.0%,-11.8%,?
CN(C(=O)CSc1ncnc2sccc12)C1CCS(=O)(=O)C1 (stereo not given),21.2%,?,-13.3%,/,/,8.6%
COc1ccc(Nc2nc(N)nc(CSc3nccn3C)n2)cc1,?,13.4,3.16µM*,-4.2%,-16.4%,-1.6%
Cc1ccn2c(C(=O)N/N=C\c3cccs3)c(C)nc2c1,0.0%,-10.7,7.1%,?,0.6%[0.365 µM],-6.1%
COc1ccc(NC(=O)c2oc3ccccc3c2NC(=O)c2cc3ccccc3o2)cc1,/,/,-19.0%,/,/,/
COc1cc(C(F)(F)F)ccc1C(=O)NCCc1ccco1,?,-3.5,6.31µM*,-0.9%,10.4%,12.3%
CC(=O)C(C)Oc1ccc2c3c(c(=O)oc2c1)CCCCC3 (stereo not given),?,12.5,79.0%,4.2%,0.5%,?
CC1CCCCN1C(=O)C1CCN(c2nc(-c3ccccc3)nc3c2CCC3)CC1 (stereo not given),?,4.7,-67.8%,-21.7%,-7.0%,-2.4%
O=C(COc1ccc(Cl)cc1)Nc1nnc(-c2ccco2)o1,-19.1%,-10.2,2.0%,11.2µM*,?,-0.8%
CCC1(c2ccc(F)cc2)NC(=O)N(CC(=O)Nc2ccc(-c3nc4ccc(C)cc4s3)cc2)C1=O (stereo not given),?,1.6,34.1%,0.447µM*,-13.8%,5.8%
Cn1c(-c2cc3ccc(OC(=O)C(C)(C)C)cc3oc2=O)nc2ccccc21,?,0.1,?,-0.6%,19.9%,?
CO[C@@H]1COC(=O)CC=C[C@@H](C)[C@@H]2C=C[C@H](O)[C@@H](COC(=O)C/C=C\[C@H]1C)O2,/,/,/,22.2%[10 µM],-3.2%[10 µM],/
O=C(NNC(=S)Nc1ccc(Cl)cc1)c1ccccc1OC(F)F,23.1µM*,-12.0,-75.3%,-38.8%,?,?
Cc1cc([N+](=O)[O-])cc2c1NC(=O)C2(O)N1CCOCC1 (stereo not given),10.5%,-10.3,9.0%,11.2µM*,?,5.3%
O=C(Nc1ccc2ccccc2n1)c1ccccc1Cl,?,-7.0,85.2%,12.6µM*,?,?
Cc1ccc(NC(=O)c2ccccc2NS(=O)(=O)c2ccc(F)cc2)cc1S(=O)(=O)N1CCCCC1,?,15.4,-80.3%,?,10µM*,-8.4%
Cc1ccc(-n2c(C)csc2=N)cc1,?,1.3,?,?,-15.1%,23.5%
COC(=O)c1sc2nc(CSc3nc4ccc(C)cc4[nH]3)[nH]c(=O)c2c1C,-0.5%,-3.1,-52.8%,4.4%,-2.5%,-1.2%
SMILES,ELG1 repair inh,Giardia kill,BRCA1 expr act,RORg inh,VP16 counter,p53 reactivation
COc1ccccc1S(=O)(=O)Cc1ccc(C(=O)N2CCN(c3ccccc3)CC2)o1,20.6µM*,-13.0,-40.6%,30.9%,6.7%,-20.2%
CC(=O)Nc1scc(C)c1-c1nc2ccccc2s1,-1.1%,-1.1,-86.1%,1.12µM*,8.91µM*,3.8%
CCOC(=O)c1cccc(NC(=O)CSc2nnc(COc3ccc(Cl)cc3)o2)c1,3.5%,-4.8,-0.2%,-21.0%,-9.7%,-6.1%
Cc1ccc(OCC(=O)Nc2ccc(C)c(F)c2)c([N+](=O)[O-])n1,?,?,6.31µM*,/,/,?
COc1ccc(-c2cc(-c3cc(F)ccc3O)[nH]n2)cc1OC,?,3.4,10µM*,-89.4%,?,8.2%
COc1cc(C(=O)NC(=S)Nc2ccc(Cc3ccncc3)cc2)cc(OC)c1OC,13µM*,-16.2,-1.6%,0.0%,-18.1%,3.6%
Cc1ccc(-c2c(C(=O)N/N=C/c3ccoc3)nnn2-c2nonc2N)cc1,0.5%,5.5,-4.6%,11.2µM*,?,0.6%
Cc1nc(C)c(C(=O)OCC(=O)N(C)c2ccccc2)s1,9.7%,2.0,7.4%,/,/,8.8%
Cc1noc(C)c1COC(=O)c1cccc(S(=O)(=O)N2CCOCC2)c1,-1.2%,-5.7,-3.7%,/,/,5.4%
CCOc1ccc(N2CC(C(=O)Nc3cccc(C(=O)NC4CC4)c3)CC2=O)cc1 (stereo not given),2.9%,9.4,-9.9%,/,/,-9.3%
Cn1c2c(c(=O)n(C)c1=O)[C@@]1(C(=O)Nc3ccccc31)C(C#N)=C(N)O2,13.1%,0.6,-36.3%,20µM*,?,-30.7%
Cc1cccc(CN2CCC(C(=O)Nc3cccc(-c4cccc(F)c4)c3)CC2)n1,?,3.3,-43.1%,7.08µM*,?,-10.7%
Cc1ccc(-c2cn3nc(-c4ccccc4)c(-c4ccccc4)nc3n2)cc1,0.0%,29.3,13.9%,18.3%,-2.5%,5.9%
COc1ccc(OC)c(-c2csc(NC(=O)CSc3ccc([N+](=O)[O-])cc3)n2)c1,?,-5.0,-12.9%,3.0%,?,-5.2%
O=C(O)Cc1ccc(NC(=O)c2cnccn2)cc1,10.6%,8.7,7.7%,11.2µM*,?,-0.6%
Cc1ccc(NC(=O)c2cc(-c3cccs3)nc3ccccc23)nc1,?,-13.3,-33.8%,-22.7%,20.8%,-3.6%
COc1ccc(Cn2c(-c3ccc(OC)cc3)n[nH]c2=S)cc1,-1.7%,-16.0,-8.1%,7.94µM*,-27.1%,2.1%
COc1ccc(NS(=O)(=O)c2cccc(C(=O)NCC3(N4CCCCC4)CCCCC3)c2)cc1,7.7%,-3.1,-20.6%,/,/,-4.9%

# Assay outcomes (PubChem)
